# Results from PubChem BioAssay AID1490 (National Center for Advancing Translational Sciences (NCATS), 2009).
# Values joined by “and” are separate entries in the source; they are usually repeats but may differ in a detail not shown here. Identical values can stand only once. The campaign covered roughly 310,000 compounds. About 11,000 (3.5%) were called active. Roughly 4% stayed inconclusive and do not appear here. The list comes from a sample in which actives are over-represented; it also holds similar structures and randomly drawn compounds. Values without a mark were called inactive. Calls follow the shape of the dose curve; as a rule, active = well fitted inhibition curve with a large enough effect; inconclusive = small, poorly fitted or top-dose-only effect, or another doubt; inactive = no such curve, though single readings can be large or run the other way.
# Target: 4'-phosphopantetheinyl transferase ffp (Bacillus subtilis) (UniProt Q9F4F7)
# Test: qHTS Assay for Inhibitors of Bacillus subtilis Sfp phosphopantetheinyl transferase (PPTase);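 also: the enzyme is Sfp with the accession as filed and its product quenches rhodamine fluorescence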;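 as to largest response in the series, negative = inhibition: 0% = enzyme reaction without inhibitor and -100% = no enzyme wells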
# Conditions: Biochemical Sfp PPTase activity
# Summary of the method: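 Fluorescence-quenching assay: 15 nM Sfp-PPTase preincubated 15 min at room temperature with compound, then 5 uM rhodamine-CoA and 12.5 uM BHQ-2-labelled YbbR peptide added. Fluorescence (ex 525/em 598 nm) read at start and after 30 min; difference gives rate.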
# Potency is read from the fitted curve at half-maximal effect.
Compound,"largest response in the series, negative = inhibition",Potency
CCCCOP(=O)(c1ccc(N(C)C)cc1)C(O)c1cc(OC)ccc1OC (stereo not drawn),4.86%,–
CN(C)c1nc(=Nc2cccc(Cl)c2)ss1,–,10 µM (active)
Cc1ccnc(N2CCCC(C(=O)NC3CC3)C2)n1 (stereo not drawn),12.1%,–
CSc1cc(C)[nH]c(=O)n1,7.92%,–
CC(=O)Oc1cccc(C(=O)Nc2ccccc2NC(=O)c2cccc(OC(C)=O)c2)c1,11.7%,–
Cc1ccnc(NS(=O)(=O)c2ccc(NC(=O)c3ccc(S(=O)(=O)N4CCOCC4)cc3)cc2)n1,28.5%,–
O=C(Nc1cccc([N+](=O)[O-])c1)Nn1cnnc1,16.6%,–
CC1CCN(CCCn2c(SCC(=O)NC3CCCC3)nc3ccccc3c2=O)CC1,6.04%,–
COc1cc(Cl)c(C)cc1NC(=O)CN1CCCCCC1,1.55%,–
COC(=O)c1cnn2c(C(F)(F)F)cc(-c3ccco3)nc12,-3.33%,–
CCn1c(SCC(=O)c2ccc(Cl)s2)nnc1-c1cccs1,-7.42%,–
CCC(c1nnnn1C1CCCC1)N(Cc1cccs1)Cc1cc2cccc(C)c2[nH]c1=O (stereo not drawn),9.11%,–
CCN(CC(=O)Nc1ccc(S(=O)(=O)N2CCCC2)cc1)CC(=O)Nc1cccc(OC)c1,–,79.4 µM (active)
c1ccc2c(C[n+]3csc4ccccc43)cccc2c1,–,44.7 µM (active)
OC(CNC1CCCC1)COc1ccc(F)cc1 (stereo not drawn),1.37%,–
Cc1ccc(SCC(CC(C)C)N2CCN(CCc3ccccc3)CCC2=O)cc1 (stereo not drawn),-29.9%,–
O=C(N/N=C/c1ccoc1)c1ccc(Cl)cc1Cl,5.37%,–
Cc1cc(O)c(C2(O)C(=O)Nc3ccccc32)cc1C (stereo not drawn),0.726%,–
O=C(COC(=O)c1cccs1)NCc1cccs1,10.5%,–
NC(=S)c1ccc(C(N)=S)o1,–,56.2 µM (active)
Cc1ccc(CNC(=O)C2(C(F)(F)F)C/C(=C\Cc3ccccc3)CCCO2)o1 (stereo not drawn),–,35.5 µM (active) and 50.1 µM (active)

Compound,"largest response in the series, negative = inhibition",Potency
N#C/C(=C\c1ccc(O)c(O)c1)C(=O)NCc1ccccc1,-22.3% and -19.4%,–
CC(NS(=O)(=O)c1ccc(Br)cc1)C(=O)NCC1CCCO1 (stereo not drawn),16.5%,–
CC(C)C(=O)NCC(c1cccs1)S(=O)(=O)c1ccc(F)cc1 (stereo not drawn),0.881%,–
CC(C)n1c(O)c(N=Nc2ccccn2)c2ccccc21,–,50.1 µM (active)
Cc1cccc(C(=O)NCC(=O)OCC(=O)N2CC3(C)CC2CC(C)(C)C3)c1 (stereo not drawn),-0.692%,–
COc1ccc(C(=O)Nc2c(N)nc(SCC(=O)Nc3ccc(C(C)=O)cc3)[nH]c2=O)cc1,-14.5%,–
Oc1ccc(-c2[nH]ncc2-c2nc3ccccc3s2)c(O)c1,2.93%,–
O=C1OC(/C=C/c2ccccc2)=NC/1=C/c1ccco1,12.2%,–
O=C(NCc1ccccn1)c1cc(Br)ccc1Cl,-2.95%,–
Cn1c(SCC(=O)c2ccc(F)cc2)nnc1-c1ccccn1,-4.04%,–
CCCC(=O)N1CCC(CCC(=O)NC2CC2)CC1,11.2%,–
COc1ccc(CNC(=O)CCN2C(=O)c3ccccc3C2=O)cc1,10.6%,–
COc1ccc(CN2C3CCCC2CC(NC(=O)c2cccc(F)c2)C3)cc1 (stereo not drawn),9.04%,–
COc1cc(C2/C(=C(\O)c3ccc4c(c3)CC(C)O4)C(=O)C(=O)N2c2nnc(C)s2)cc(OC)c1OC (stereo not drawn),-19.8%,–
CCN(CC)S(=O)(=O)c1cccc(-c2n[nH]c(=S)n2/N=C/c2ccc(C(=O)OC)cc2)c1,–,50.1 µM (active)
CC(C)(C)c1ccc(C(=O)N2CCC(C(=O)N3CCCCC3)CC2)cc1,4.51%,–
CC(C)C[C@H]1CN=C(Nc2ccccc2)N1CC1CCCCC1,6.04%,–
Cc1cc(C)nc(N/N=C/c2ccncc2)n1,-9.4%,–
CCOC(=O)c1sc(NC(=O)c2ccncc2)nc1C,-1.23%,–
COc1ccc(OC)c(C(c2nnnn2C(C)(C)C)N2CCc3ccccc3C2)c1 (stereo not drawn),6.02%,–
CCC(=O)c1cn(CCOc2ccccc2OC)c2ccccc12,2.97%,–

Compound,"largest response in the series, negative = inhibition",Potency
O=C(Nc1ccccc1Cl)/C(Cl)=C(\Cl)S(=O)c1ccccc1 (stereo not drawn),–,6.31 µM (active)
COc1ccccc1C(=O)N/C(=C/c1ccco1)C(=O)Nc1ccc(C(=O)O)cc1,–,50.1 µM (active)
COc1ccc(/C=C(/NC(=O)c2ccco2)C(=O)Nc2ccc(C(C)=O)cc2)cc1,0.26%,–
CCOc1ccc(S(=O)(=O)N2CCC(C(=O)NCc3ccccn3)CC2)cc1Cl,5.52%,–
COc1ccc(OCC(=O)NNC(=O)c2ccc(-c3ccccc3)cc2)cc1,-6.16%,–
O=C(Cc1ccc(F)cc1)N/N=C/c1ccc2c(c1)OCO2,18.6%,–
CCOC(=O)C1=C(CN2CCCCCC2)NC(=O)NC1c1cccc([N+](=O)[O-])c1 (stereo not drawn),–,89.1 µM (active)
CC(C)(C)OC(=O)CNC(=O)c1[nH]cnc1C(=O)N[C@@H](Cc1ccccc1)C(=O)OCc1ccccc1,19.7%,–
O=c1cc(-c2ccc(O)c(O)c2)oc2cccc(O)c12,-4.56%,–
COc1ccc2c(C)cc3nnnn3c2c1,7.5%,–
COc1cc(CN2CCCN(C)CC2)c([N+](=O)[O-])cc1OC,5.29%,–
CN(C)CCCNC(=S)N1CCN(c2nc(-c3ccccc3)cs2)CC1,-3.69%,–
O=C(O)c1ccccc1C(=O)Nc1nc(-c2ccccc2)cs1,6.83%,–
COc1c2c(cc3occ(-c4ccc5c(c4)OCO5)c(=O)c13)OC(C)(C)C=C2,–,39.8 µM (active)
FC(F)(F)c1nnc2c3ccccc3c(Cl)nn12,10.4%,–
CC1CCN(c2ccc([N+](=O)[O-])cc2C(N)=O)CC1,9.05%,–
CC(=O)Nc1cccc(NC(=O)CSc2nccn2Cc2ccc(F)cc2)c1,11.3%,–
C=CC1=C2C=C(C3CC3)N(C(CO)CO)C=C2C(=O)C(C)(OC(=O)c2ccco2)C1=O (stereo not drawn),11.3%,–
Cc1ccc(-n2nc(-c3ccco3)cc2C(=O)NCc2cccnc2)cc1,–,10 µM (active)
O=C(CN1CCOCC1)Nc1cc(Cl)ccc1Cl,2.24%,–
S=c1[nH]c(-c2cccs2)cn1-c1ccccc1,–,15.8 µM (active)
